According to PubChem BioAssay AID1159580 (chemical genetic matrix, 2015):
Values joined by “and” are separate entries in the source; they are usually repeats but may differ in a detail not shown here. Identical values can stand only once. About 2,000 (36%) of roughly 5,500 compounds were called active. About 18% were inconclusive and are not listed. Cut-off read from the data, not from the text of the source: active = normalized growth mostly below about 0.91 (no sharp cut-off); inconclusive = no clear call, values can overlap the other calls; inactive = mostly above about 0.92. The list shows a part of the results.

Assay: chemical genetic growth profiling, strain panel (AID 1159580);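 note: tested at 20 µM; growth read once vehicle control cultures reached saturation at 30 °C; 1 = growth at the plate median or of vehicle wells; lower values mean less growth of the strain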
Conditions: S. cerevisiae deletion strains, growth OD

Measured: normalized growth

Nc1c2c(nc3ccccc13)CCCC2
inactive: locus YAL013W, strain DEP1, stronger effect = lower value 1.02 | locus YAL021C, strain ccr4, stronger effect = lower value 0.985 | locus YAL026C, strain drs2, stronger effect = lower value 0.975 | locus YAL030W, strain snc1, stronger effect = lower value 1.01 | locus YAL040C, strain CLN3, stronger effect = lower value 1.02 | locus YBL061C, strain skt5, stronger effect = lower value 0.984 | locus YBR009C, strain hhf1, stronger effect = lower value 0.978 | locus YBR021W, strain FUR4, stronger effect = lower value 0.853 | locus YBR023C, strain chs3, stronger effect = lower value 0.993 | locus YBR171W, strain sec66, stronger effect = lower value 0.959 | locus YBR229C, strain ROT2, stronger effect = lower value 1.02 | locus YBR231C, strain swc5, stronger effect = lower value 0.981 | locus YBR279W, strain paf1, stronger effect = lower value 1 | locus YCL011C, strain gbp2, stronger effect = lower value 1 | locus YCL016C, strain dcc1, stronger effect = lower value 1.01 | locus YCL029C, strain bik1, stronger effect = lower value 1.02 | locus YCL069W, strain vba3, stronger effect = lower value 0.989 | locus YCR088W, strain abp1, stronger effect = lower value 0.993 | locus YDL005C, strain med2, stronger effect = lower value 0.977 | locus YDL035C, strain GPR1, stronger effect = lower value 1.01 | locus YDL040C, strain nat1, stronger effect = lower value 0.989 | locus YDL074C, strain BRE1, stronger effect = lower value 1.01 | locus YDL101C, strain DUN1, stronger effect = lower value 1.02 | locus YDL134C, strain PPH21, stronger effect = lower value 1 | locus YDL185W, strain tfp1, stronger effect = lower value 1.01 | locus YDL192W, strain arf1, stronger effect = lower value 1.01 | locus YDR001C, strain nth1, stronger effect = lower value 0.983 | locus YDR069C, strain doa4, stronger effect = lower value 0.936 | locus YDR101C, strain arx1, stronger effect = lower value 1.02 | locus YDR137W, strain rgp1, stronger effect = lower value 1.02 | locus YDR150W, strain NUM1, stronger effect = lower value 1.02 and 0.999 | locus YDR159W, strain sac3, stronger effect = lower value 0.939 | locus YDR162C, strain NBP2, stronger effect = lower value 1.02 | locus YDR195W, strain ref2 0.963 | locus YDR297W, strain sur2, stronger effect = lower value 0.986 | locus YDR318W, strain mcm21, stronger effect = lower value 1.01 | locus YDR334W, strain swr1, stronger effect = lower value 0.974 | locus YDR335W, strain msn5, stronger effect = lower value 0.992 | locus YDR388W, stronger effect = lower value 1 | locus YDR392W, strain spt3, stronger effect = lower value 0.939 | locus YDR502C, strain sam2, stronger effect = lower value 1.02 | locus YEL003W, strain gim4, stronger effect = lower value 0.973 | locus YEL037C, strain rad23, stronger effect = lower value 0.978 | locus YEL061C, strain CIN8 (second series), stronger effect = lower value 0.983 | locus YEL061C, strain CIN8, stronger effect = lower value 1.01 | locus YER002W, strain NOP16, stronger effect = lower value 0.997 | locus YER015W, strain faa2, stronger effect = lower value 0.987 | locus YER016W, strain bim1, stronger effect = lower value 0.994 | locus YER110C, stronger effect = lower value 1.02 | locus YER111C, strain swi4, stronger effect = lower value 0.988 | locus YER155C, strain BEM2 (second series), stronger effect = lower value 0.902 | locus YER155C, strain BEM2, stronger effect = lower value 1 | locus YER167W, strain BCK2, stronger effect = lower value 1.01 | locus YFR010W, strain ubp6, stronger effect = lower value 0.944 | locus YGL078C, strain dbp3, stronger effect = lower value 1.02 | locus YGL086W, strain mad1, stronger effect = lower value 1.01 | locus YGL167C, strain pmr1, stronger effect = lower value 0.978 | locus YGL173C, strain kem1, stronger effect = lower value 0.958 | locus YGL227W, strain vid30, stronger effect = lower value 0.993 | locus YGL240W, strain doc1, stronger effect = lower value 0.946 | locus YGL248W, strain PDE1, stronger effect = lower value 1.02 | locus YGL253W, strain hxk2, stronger effect = lower value 0.96 | locus YGR078C, strain PAC10, stronger effect = lower value 0.992 | locus YGR135W, strain pre9, stronger effect = lower value 0.987 | locus YGR229C, strain SMI1, stronger effect = lower value 1.02 | locus YGR252W, strain gcn5, stronger effect = lower value 0.977 | locus YHR013C, strain ard1, stronger effect = lower value 0.867 | locus YHR027C, strain rpn1, stronger effect = lower value 0.968 | locus YHR030C, strain SLT2, stronger effect = lower value 1.01 and 0.987 | locus YHR079C, strain IRE1 (second series), stronger effect = lower value 1.02 | locus YHR079C, strain IRE1, stronger effect = lower value 1 | locus YHR094C, strain hxt1, stronger effect = lower value 1.02 | locus YHR129C, strain ARP1, stronger effect = lower value 1.02 | locus YHR142W, strain chs7, stronger effect = lower value 1 | locus YHR200W, strain rpn10, stronger effect = lower value 1.01 | locus YIL066C, strain RNR3, stronger effect = lower value 1.02 | locus YIL073C, strain SPO22, stronger effect = lower value 1.14 | locus YIL125W, strain kgd1, stronger effect = lower value 1.02 | locus YIR030C, strain dcg1, stronger effect = lower value 1.02 | locus YJL092W, strain hpr5, stronger effect = lower value 0.983 | locus YJL095W, strain BCK1 (second series), stronger effect = lower value 0.991 | locus YJL095W, strain BCK1, stronger effect = lower value 1.01 and 1 | locus YJL115W, strain asf1, stronger effect = lower value 0.981 | locus YJL129C, strain trk1, stronger effect = lower value 0.997 | locus YJL134W, strain LCB3, stronger effect = lower value 1.01 | locus YJL154C, strain vps35, stronger effect = lower value 0.974 | locus YJL164C, strain tpk1, stronger effect = lower value 1.01 | locus YJL166W, strain qcr8, stronger effect = lower value 0.992 | locus YJL168C, strain set2, stronger effect = lower value 1.01 | locus YJL187C, strain SWE1 (second series), stronger effect = lower value 1.01 | locus YJR043C, strain POL32, stronger effect = lower value 1.04 | locus YJR066W, strain TOR1, stronger effect = lower value 0.987 | locus YJR075W, strain HOC1, stronger effect = lower value 0.976 | locus YKL009W, strain mrt4, stronger effect = lower value 1.01
